Test systems include T-47D breast; BT-549 breast; MDA-MB-435 melanoma; SW-620 colon; HCT-116 colon; HCC-2998 colon; KM12 colon; MCF7 breast.
Assay in all cases: NCI-60 one-dose screen, 48 h (100 = growth as untreated, 0 = no growth, -100 = all killed)
Common to all, as to conditions: 10 µM unless noted

Compounds without any hit were thinned out: in the full panel of roughly 83,000, 20% have a hit.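 In brief: 96-well plates, 48 h treatment, single concentration, percent growth endpoint.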 Unmarked numbers belong to inactive results. Activity calls are given as the source filed them. Rule for the calls: active = growth percent below 10; inactive = the rest.

As to `CCN(CC)c1ccc2nc3ccc(N=Nc4ccc(N(C)C)cc4)cc3[n+](-c3ccccc3)c2c1`, the growth in the test on T-47D breast was 0.779% (active); with BT-549 breast, -23.3% (active); with MDA-MB-435 melanoma, -87.3% (active); with SW-620 colon, -82.5% (active); in the test with HCT-116 colon it was -70.3% (active); in the test on HCC-2998 colon, -69.7% (active). Besides, the growth in the test on KM12 colon is -64.3% (active).

In the case of `COc1ccc(Br)c(C=O)c1`, the growth in the test on T-47D breast is 69.9%; in the test with BT-549 breast, 76.6%; in the test on MDA-MB-435 melanoma it was 49.8%; in the test with MCF7 breast it was 31.5%; in the test on HCT-116 colon, 22.5%; with KM12 colon, 93.7%.

`CCOC(=O)C(C#N)=C1CCN(C)CC1`: the growth in the test with T-47D breast was 106%; in the test with BT-549 breast, 103%; with MDA-MB-435 melanoma it was 109%; with SW-620 colon, 97.2%; with HCT-116 colon, 103%; in the test on KM12 colon, 97.7%.

Consider `Cc1ccc2nc(-c3ccc(N=Cc4ccccc4O)cc3)sc2c1`, for which the growth in the test with T-47D breast is 69%; in the test on MDA-MB-435 melanoma it was 105%; in the test on SW-620 colon, 97.8%; in the test on MCF7 breast it was 77.1%; with HCT-116 colon, 79.2%; in the test with HCC-2998 colon, -12.3% (active). Further, in the test on KM12 colon, the growth is 99.2%.

In the case of `O=C(O)Cc1cccc2ccccc12`, the growth in the test with T-47D breast is 103%; in the test with BT-549 breast, 107%; in the test on MDA-MB-435 melanoma it was 104%; in the test on SW-620 colon it was 102%; in the test on HCT-116 colon, 106%; in the test on HCC-2998 colon it was 95.9%. In addition, the growth in the test on KM12 colon is 107%.

As for `O=C1Nc2ccccc2/C1=C\c1ccccc1O`, the growth in the test with T-47D breast is 71.9%; in the test with MDA-MB-435 melanoma it was 82.4%; in the test on SW-620 colon, 95.8%; with MCF7 breast, 65.5%; in the test with HCT-116 colon, 86.3%; in the test on HCC-2998 colon it was 94.5%. Also, the growth with KM12 colon is 82.3%.

As for `COc1cccc2c1Cc1ccccc1-2`, the growth with T-47D breast is 101%; in the test on BT-549 breast it was 106%; in the test with MDA-MB-435 melanoma, 103%; in the test on MCF7 breast, 100%; in the test with HCT-116 colon it was 101%; with HCC-2998 colon, 98.5%. For the same compound, in the test with KM12 colon, the growth is 104%.

`Cc1cc(CO)c(O)c(CO)c1`: the growth in the test with T-47D breast is 96.4%; with BT-549 breast, 94.7%; with MDA-MB-435 melanoma, 106%; with SW-620 colon, 99.9%; in the test on HCT-116 colon, 98.2%; with HCC-2998 colon it was 96.8%. Moreover, the growth with KM12 colon is 107%.

Take `O=C1C=CC(=O)C2=C1CCCC2`: the growth is 85.3% in the test on T-47D breast; 91.6% in the test on BT-549 breast; 102% in the test on MDA-MB-435 melanoma; 70.6% in the test on MCF7 breast; 91.8% in the test on HCT-116 colon; 123% with HCC-2998 colon. In addition, the growth with KM12 colon was 92.3%.

As to `N#CCCN1C(=O)CCC1C(=O)O` (stereo not drawn), the growth in the test with T-47D breast is 121%; in the test with BT-549 breast, 107%; with MDA-MB-435 melanoma, 110%; in the test on SW-620 colon it was 96.6%; in the test with HCT-116 colon it was 97.6%; in the test with KM12 colon, 103%.

For the compound `COc1ccc(/C=C\C(=O)/C=C/c2ccc(OC)cc2)cc1`, the growth in the test with T-47D breast is 80.1%; in the test on BT-549 breast it was 48.5%; in the test on MDA-MB-435 melanoma it was -30.4% (active); in the test with MCF7 breast it was 11%; in the test on HCT-116 colon, -96.6% (active); in the test on KM12 colon, 4.59% (active).

Take `C=C(c1ccc(N(C)C)cc1)c1ccc(N(C)C)cc1`: the growth in the test with T-47D breast is 26.9%; in the test with BT-549 breast, -5.95% (active); in the test with MDA-MB-435 melanoma it was -67.6% (active); in the test on MCF7 breast, 13.5%; in the test on HCT-116 colon it was 5.45% (active); in the test on HCC-2998 colon, 5.58% (active). For the same compound, in the test on KM12 colon, the growth is 26.5%.

`Cc1nc(O)cc(=O)[nH]1`: the growth in the test with T-47D breast was 113%; with MDA-MB-435 melanoma, 126%; with SW-620 colon it was 109%; in the test with MCF7 breast, 101%; in the test on HCT-116 colon, 113%; in the test on HCC-2998 colon it was 110%. The growth with KM12 colon is 110%.

As to `CCCOCc1cn[nH]n1`, the growth in the test on T-47D breast was 105%; in the test on MDA-MB-435 melanoma, 105%; in the test on SW-620 colon, 109%; in the test on MCF7 breast, 103%; with HCT-116 colon, 107%; with HCC-2998 colon, 104%. In the test with KM12 colon, the growth is 106%.

As for `Clc1ccc(C(SCc2ccccc2)SCc2ccccc2)cc1`, the growth was 79% in the test on T-47D breast; 97.9% in the test with MDA-MB-435 melanoma; 89.4% with SW-620 colon; 93.8% with MCF7 breast; 76.3% in the test on HCT-116 colon; 120% in the test with HCC-2998 colon. For the same compound, the growth with KM12 colon is 85.1%.

In the case of `CCOC(=O)c1ccc(NC(=O)Nc2nccs2)cc1`, the growth was 57.3% in the test on T-47D breast; 5.34% (active) in the test on MDA-MB-435 melanoma; 16.5% in the test with SW-620 colon; 0.495% (active) with MCF7 breast; 1.86% (active) with HCT-116 colon; -27.7% (active) in the test with HCC-2998 colon. In the test on KM12 colon, the growth is -33.3% (active).

Take `CC(=O)Nc1ccc(C(=O)c2ccc(S(=O)(=O)Nc3ccccc3)cc2)cc1`: the growth in the test with T-47D breast is 99.2%; in the test on MDA-MB-435 melanoma, 101%; in the test on SW-620 colon, 103%; with MCF7 breast it was 85.3%; with HCT-116 colon it was 75.4%; in the test on HCC-2998 colon, -97.1% (active). Further, the growth in the test with KM12 colon was 108%.

For the compound `CCOc1ccccc1NC(=O)CCl`, the growth with T-47D breast was 75.3%; with MDA-MB-435 melanoma, 83.9%; with SW-620 colon, 98.4%; in the test on MCF7 breast, 46.6%; in the test with HCT-116 colon it was 75.8%; with HCC-2998 colon it was 110%. The growth in the test with KM12 colon is 97.1%.

For `Cc1ccc(OC(=O)c2ccccc2)cc1`, the growth in the test on T-47D breast is 108%; in the test with MDA-MB-435 melanoma, 112%; in the test with SW-620 colon, 111%; with MCF7 breast, 97.4%; in the test with HCT-116 colon it was 105%; with HCC-2998 colon, 107%. In addition, the growth with KM12 colon was 108%.

As for `Cc1cc(NC(=O)c2ccccc2)c(Cl)cc1N`, the growth with T-47D breast was 98%; in the test with MDA-MB-435 melanoma, 97.4%; in the test on SW-620 colon, 106%; with MCF7 breast, 84.9%; in the test on HCT-116 colon it was 103%; in the test with HCC-2998 colon it was 102%. Besides, the growth in the test with KM12 colon is 106%.

On to `C=COC(=O)C(C)(C)C`, for which the growth is 93.8% with T-47D breast; 101% with MDA-MB-435 melanoma; 98.4% with SW-620 colon; 96% with MCF7 breast; 109% in the test with HCT-116 colon; 94.1% with HCC-2998 colon. Also, in the test on KM12 colon, the growth is 107%.

The record behind these values is PubChem BioAssay (NCI).
